Reference: the supplement of paper PMC3414501
Counter-ions that a name gives are not always drawn.

Tests used:
[1] = system: S. cerevisiae SK1 pCDA2-eGFP (USY613), sporulating; assay: CDA2-GFP sporulation assay sensitivity score (z-score vs DMSO controls); higher = stronger inhibition of sporulation, active = hit call of the paper;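 also: active if sensitivity score above 5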
[2] = system: S. cerevisiae NKY1551 his4x/his4B, sporulating; assay: HIS4 meiotic recombination assay sensitivity score (z-score vs DMSO controls); higher = stronger inhibition of sporulation/recombination, active = hit call of the paper;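 also: active if sensitivity score above 5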
[3] = system: S. cerevisiae AD1-9 (efflux-pump deficient), vegetative growth in YPD; assay: growth sensitivity score (doubling time z-score vs DMSO controls); higher = slower growth, strongly negative scores also mark growth inhibition (complete suppression), active = hit call of the paper
Procedure, shortened: (§1)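 Saccharomyces cerevisiae strains BY4741 and AD1-9 were seeded in rich medium in microtiter plates at an OD600 of 0.065. Compounds were added at a 1:100 dilution of DMSO stock. Optical density was read every 15 min for 24 hours on a Tecan GENios reader. Average doubling time was the time taken to reach a set generation point divided by generation number, and the growth sensitivity score was (compound mean − DMSO-control mean)/DMSO-control SD, using eight DMSO controls per experiment.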

[4] = system: S. cerevisiae BY4741 (wild-type), vegetative growth in YPD; assay: as above
Procedure, shortened: as §1

| SMILES | CDA2-GFP sporulation assay sensitivity score [1] | HIS4 meiotic recombination assay sensitivity score [2] | growth sensitivity score [3] | growth sensitivity score [4] |
| --- | --- | --- | --- | --- |
| CCOC(=O)[C@H](CCc1ccccc1)N[C@H]1CCc2ccccc2N(CC(=O)O)C1=O [Benazepril hydrochloride] (stock concentration (mM, diluted 1:100): 9.2) | -1.49 (inactive) | 0.2 (inactive) | 1.33 (inactive) | 1.72 (inactive) |
| O=c1c(O[C@@H]2O[C@H](CO)[C@@H](O)[C@H](O)[C@H]2O)c(-c2ccc(O)c(O)c2)oc2cc(O)cc(O)c12 [Isoquercetrin] (stock concentration (mM, diluted 1:100): 10) | -1.49 (inactive) | -0.48 (inactive) | -0.6 (inactive) | 0.03 (inactive) |
| O=C1c2c(O)cc(O)cc2OC(c2ccc(O)c(O)c2)C1O (stereo not drawn) [Taxifolin] (stock concentration (mM, diluted 1:100): 10) | -0.07 (inactive) | -0.97 (inactive) | -0.46 (inactive) | -0.85 (inactive) |
| CC[N+](C)(CC)CCOC(=O)C(O)(c1ccccc1)C1CCCCC1 (stereo not drawn) [Oxyphenonium bromide] (stock concentration (mM, diluted 1:100): 10) | 0.76 (inactive) | 1.35 (inactive) | -1.02 (inactive) | 0.39 (inactive) |
| CCS(=O)(=O)CCn1c([N+](=O)[O-])cnc1C [Tinidazole] (stock concentration (mM, diluted 1:100): 10) | 1.26 (inactive) | -1.77 (inactive) | -0.62 (inactive) | -0.09 (inactive) |
| CC(C(=O)O)c1ccc(-c2ccccc2)c(F)c1 (stereo not drawn) [Flurbiprofen] (stock concentration (mM, diluted 1:100): 11.4) | -0.22 (inactive) | -0.16 (inactive) | 0.77 (inactive) | 0.01 (inactive) |
| COc1cc2c(cc1OC)C(=O)C(CC1CCN(Cc3ccccc3)CC1)C2 (stereo not drawn) [Donepezil] (stock concentration (mM, diluted 1:100): 9.1) | 4.44 (inactive) | 0.42 (inactive) | 3.1 (active) | 2.75 (active) |
| CCN1CCC[C@H]1CNC(=O)c1c(O)c(Cl)cc(Cl)c1OC [Raclopride] (stock concentration (mM, diluted 1:100): 10) | 0.74 (inactive) | -0.66 (inactive) | -1.88 (inactive) | 0.66 (inactive) |
| CN1CCN(CCCN2c3ccccc3Sc3ccc(C(F)(F)F)cc32)CC1 [Trifluoperazine dihydrochloride] (stock concentration (mM, diluted 1:100): 10) | -0.39 (inactive) | -2.62 (inactive) |  |  |
| Cc1ccsc1C(=CCCN1CCC[C@@H](C(=O)O)C1)c1sccc1C [Tiagabine hydrochloride] (stock concentration (mM, diluted 1:100): 9.1) | 2.44 (inactive) | 5.07 (active) | 0.07 (inactive) | 0.29 (inactive) |
| CC(C)(C)NC(=O)[C@@H]1CN(Cc2cccnc2)CCN1C[C@@H](O)C[C@@H](Cc1ccccc1)C(=O)N[C@H]1c2ccccc2C[C@H]1O [Indinavir sulphate] (stock concentration (mM, diluted 1:100): 8.6) | -1.29 (inactive) | -1.36 (inactive) | -2.58 | 0 (inactive) |
| COc1cc(/C=C/c2ccc(O)cc2)cc(OC)c1 [Pterostilbene] (stock concentration (mM, diluted 1:100): 10) | -2.39 (inactive) | -0.31 (inactive) |  |  |
| CN1CCC(=C2c3ccccc3CCc3sccc32)CC1 [Pizotyline] (stock concentration (mM, diluted 1:100): 10) | -0.44 (inactive) | 9.23 (active) | 161 (active) | 5.7 (active) |
| c1ccc(-c2ccc(C(c3ccccc3)n3ccnc3)cc2)cc1 (stereo not drawn) [Bifonazole] (stock concentration (mM, diluted 1:100): 10) | 0.04 (inactive) | -0.93 (inactive) |  |  |
| CC(=O)N1CCN(c2ccc(OCC3COC(Cn4ccnc4)(c4ccc(Cl)cc4Cl)O3)cc2)CC1 (stereo not drawn) [Ketoconazole] (stock concentration (mM, diluted 1:100): 10) | 0.13 (inactive) | -1.74 (inactive) | 155 (active) | 35.3 (active) |
| CCOC(=O)c1ccc(OC(=O)CCCCCNC(=N)N)cc1 [Gabexate mesylate] (stock concentration (mM, diluted 1:100): 7.7) | 2.43 (inactive) | 2.41 (inactive) | 10.8 (active) | 1.03 (inactive) |

| SMILES | CDA2-GFP sporulation assay sensitivity score [1] | HIS4 meiotic recombination assay sensitivity score [2] | growth sensitivity score [3] | growth sensitivity score [4] |
| --- | --- | --- | --- | --- |
| CCCc1nc2c(C)cc(-c3nc4ccccc4n3C)cc2n1Cc1ccc(-c2ccccc2C(=O)O)cc1 [Telmisartan] (stock concentration (mM, diluted 1:100): 10) | -1.44 (inactive) | -1.16 (inactive) | 43.7 (active) | 85.7 (active) |
| Nc1c2c(nc3ccccc13)CCCC2 [Tacrine hydrochloride] (stock concentration (mM, diluted 1:100): 9) | 10.2 (active) | -2.37 (inactive) | -5.79 | 2.93 (active) |
| COc1cc(-c2ccc(=O)[nH]n2)ccc1OC(F)F [Zardaverine] (stock concentration (mM, diluted 1:100): 11.7) | 1.43 (inactive) | -0.18 (inactive) | 2.67 (active) | 1.71 (inactive) |
| CNCC[C@H](Oc1cccc2ccccc12)c1cccs1 [Duloxetine hydrochloride] (stock concentration (mM, diluted 1:100): 8.9) | 16.3 (active) | 7.17 (active) | 33.3 (active) | 21.8 (active) |
| CN(C/C=C/C#CC(C)(C)C)Cc1cccc2ccccc12 [Terbinafine hydrochloride] (stock concentration (mM, diluted 1:100): 8.9) | -2.07 (inactive) | -0.72 (inactive) | 30.1 (active) | 93.8 (active) |
| COc1ccc(C(=O)NCc2ccc(OCCN(C)C)cc2)cc1OC [Itopride hydrochloride] (stock concentration (mM, diluted 1:100): 8.2) | -0.55 (inactive) | -1.08 (inactive) | -1.3 (inactive) | -0.67 (inactive) |
| CC1(C)O[C@@H]2[C@@H](CO[C@@]3(COS(N)(=O)=O)OC(C)(C)O[C@@H]23)O1 [Topiramate] (stock concentration (mM, diluted 1:100): 10) | -1.32 (inactive) | 0.22 (inactive) | -0.81 (inactive) | -1.18 (inactive) |
| CCOC(=O)[C@H](CCc1ccccc1)N[C@@H](C)C(=O)N1[C@H](C(=O)O)C[C@@H]2CCC[C@@H]21 [Ramipril] (stock concentration (mM, diluted 1:100): 10) | 0.92 (inactive) | -1.04 (inactive) | 2.05 (active) | -0.9 (inactive) |
| CCOC(=O)O[C@]1(C(=O)OCCl)CC[C@H]2[C@@H]3CCC4=CC(=O)C=C[C@]4(C)[C@H]3[C@@H](O)C[C@@]21C [Loteprednol etabonate] (stock concentration (mM, diluted 1:100): 10) | 0 (inactive) | -0.2 (inactive) | 5.74 (active) | 0.91 (inactive) |
| C=CCc1ccc(O)c(-c2ccc(O)c(CC=C)c2)c1 [Honokiol] (stock concentration (mM, diluted 1:100): 10.1) | 0.56 (inactive) | -1.68 (inactive) |  |  |
| CN1[C@@H]2CC[C@H]1C[C@@H](OC(=O)c1c[nH]c3ccccc13)C2 [Tropisetron hydrochloride] (stock concentration (mM, diluted 1:100): 7.7) | 1.1 (inactive) | 0.82 (inactive) | -2.07 | -0.89 (inactive) |
| COc1cc(C)nc(-n2nc(C)cc2OC)n1 [Mepirizole] (stock concentration (mM, diluted 1:100): 10) | -1.87 (inactive) | -1.87 (inactive) | -0.94 (inactive) | -1.02 (inactive) |
| O=c1cnn([C@@H]2O[C@H](CO)[C@@H](O)[C@H]2O)c(=O)[nH]1 [6-Azauridine] (stock concentration (mM, diluted 1:100): 10) | 0.6 (inactive) | -1.27 (inactive) | 0.13 (inactive) | 0.64 (inactive) |
| CN[C@H]1CC[C@@H](c2ccc(Cl)c(Cl)c2)c2ccccc21 [Sertraline] (stock concentration (mM, diluted 1:100): 9) | -0.26 (inactive) | -0.61 (inactive) |  |  |
| CC1=C(C(=O)O)N2C(=O)[C@@H](NC(=O)[C@H](N)c3ccccc3)[C@H]2SC1 [Cephalexin monohydrate] (stock concentration (mM, diluted 1:100): 10) | -1.64 (inactive) | -1.5 (inactive) | -0.53 (inactive) | 0.27 (inactive) |
| CC(C)C[C@H](NC(=O)[C@@H](COC(C)(C)C)NC(=O)[C@H](Cc1ccc(O)cc1)NC(=O)[C@H](CO)NC(=O)[C@H](Cc1c[nH]c2ccccc12)NC(=O)[C@H](Cc1cnc[nH]1)NC(=O)[C@@H]1CCC(=O)N1)C(=O)N[C@@H](CCCNC(=N)N)C(=O)N1CCC[C@H]1C(=O)NNC(N)=O [Goserelin acetate] (stock concentration (mM, diluted 1:100): 9.6) | 0.53 (inactive) | -1.25 (inactive) | 0.11 (inactive) | -0.77 (inactive) |
